Source: paper PMC7862700, “An all-to-all approach to the identification of sequence-specific readers for epigenetic DNA modifications on cytosine”

What was measured:
Test in all cases: DAPPL (digital affinity profiling via proximity ligation, sequencing); 10 mM Tris-HCl pH 7.5, 50 mM NaCl, 1 mM DTT, 4% glycerol, room temperature, 30 min; GST-TFs on glutathione beads, 16-mer random dsDNA library, 0.1% formaldehyde crosslink after washing; high values mean tight binding
Conditions in all cases: protein: recombinant; tags: N-terminal GST; dsDNA, one strand shown
FLI1 = molecular target: T1, FLI1 (Homo sapiens, UniProt Q01543 1-452)
T1 sequence: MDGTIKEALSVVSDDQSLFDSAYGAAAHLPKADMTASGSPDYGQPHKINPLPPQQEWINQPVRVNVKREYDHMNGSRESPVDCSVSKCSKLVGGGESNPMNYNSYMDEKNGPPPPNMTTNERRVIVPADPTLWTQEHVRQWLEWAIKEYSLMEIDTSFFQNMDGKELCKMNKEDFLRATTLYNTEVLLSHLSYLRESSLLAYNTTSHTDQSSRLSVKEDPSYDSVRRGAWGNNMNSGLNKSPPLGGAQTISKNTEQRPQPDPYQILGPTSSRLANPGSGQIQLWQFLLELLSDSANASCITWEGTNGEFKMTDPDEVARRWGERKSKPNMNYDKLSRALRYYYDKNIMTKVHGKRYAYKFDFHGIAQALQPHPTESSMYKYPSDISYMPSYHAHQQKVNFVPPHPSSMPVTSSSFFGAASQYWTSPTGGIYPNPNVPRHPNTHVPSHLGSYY
Procedure, shortened: (§1)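 Binding signal is defined as a hexamer's read frequency for one factor over its frequency for the tag-only sample. To obtain reads, GST-fused human transcription factors were expressed in yeast, captured on glutathione beads, barcoded with DNA and pooled with that sample. Pools met 200 nmole of a 16-mer random double-stranded DNA library in Tris/NaCl/DTT/glycerol buffer for 30 min at room temperature before washing, 0.1% formaldehyde crosslinking, proximity ligation (BsaI/T4 ligase, 1 h, 37 °C), PCR and Illumina NextSeq500 sequencing.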

ELK1 = molecular target: T2, ELK1 (Homo sapiens, UniProt P19419 1-428)
T2 sequence: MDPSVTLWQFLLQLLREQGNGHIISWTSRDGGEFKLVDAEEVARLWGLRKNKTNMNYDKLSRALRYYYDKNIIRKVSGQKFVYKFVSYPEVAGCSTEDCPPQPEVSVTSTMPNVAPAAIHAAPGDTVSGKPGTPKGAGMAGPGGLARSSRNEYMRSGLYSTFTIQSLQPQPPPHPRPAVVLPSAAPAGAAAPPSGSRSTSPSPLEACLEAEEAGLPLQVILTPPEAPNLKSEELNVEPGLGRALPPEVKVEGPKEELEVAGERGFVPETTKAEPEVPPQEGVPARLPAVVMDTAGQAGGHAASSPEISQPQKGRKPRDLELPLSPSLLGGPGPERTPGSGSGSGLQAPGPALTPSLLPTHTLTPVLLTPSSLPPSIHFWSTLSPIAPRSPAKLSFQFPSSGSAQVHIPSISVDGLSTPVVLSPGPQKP
Procedure, shortened: as §1

GABPA = molecular target: T3, GABPA (Homo sapiens, UniProt Q06546 1-454)
T3 sequence: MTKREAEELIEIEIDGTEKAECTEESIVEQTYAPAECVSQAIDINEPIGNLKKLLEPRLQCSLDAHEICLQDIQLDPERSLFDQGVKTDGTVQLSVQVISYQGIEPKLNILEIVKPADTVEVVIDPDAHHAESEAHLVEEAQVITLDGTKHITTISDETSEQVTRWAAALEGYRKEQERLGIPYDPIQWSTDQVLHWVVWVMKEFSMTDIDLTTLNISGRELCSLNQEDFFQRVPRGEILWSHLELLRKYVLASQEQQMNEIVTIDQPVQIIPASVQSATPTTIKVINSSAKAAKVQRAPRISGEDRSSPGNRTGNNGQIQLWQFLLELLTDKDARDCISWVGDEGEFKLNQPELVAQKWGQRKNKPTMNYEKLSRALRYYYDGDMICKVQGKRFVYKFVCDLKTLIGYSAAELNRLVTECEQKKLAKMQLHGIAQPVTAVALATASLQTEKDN
Procedure, shortened: as §1

ERG = molecular target: T4, ERG (Homo sapiens, UniProt P11308 1-479)
T4 sequence: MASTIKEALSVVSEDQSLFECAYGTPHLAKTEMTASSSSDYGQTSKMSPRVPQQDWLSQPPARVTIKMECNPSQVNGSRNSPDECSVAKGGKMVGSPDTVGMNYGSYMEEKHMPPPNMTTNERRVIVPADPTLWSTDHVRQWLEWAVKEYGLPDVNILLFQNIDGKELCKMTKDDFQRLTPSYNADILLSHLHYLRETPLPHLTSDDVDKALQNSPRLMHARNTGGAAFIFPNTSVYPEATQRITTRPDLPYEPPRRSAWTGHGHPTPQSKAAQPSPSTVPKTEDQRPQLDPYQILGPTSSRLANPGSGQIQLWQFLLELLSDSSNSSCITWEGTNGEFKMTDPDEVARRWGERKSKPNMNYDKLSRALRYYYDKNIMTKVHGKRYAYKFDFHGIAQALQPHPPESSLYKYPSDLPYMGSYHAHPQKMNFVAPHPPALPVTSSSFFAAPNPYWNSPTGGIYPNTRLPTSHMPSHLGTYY
Procedure, shortened: as §1

ELF1 = ELF1 (Homo sapiens, UniProt P32519 1-619)
ELF1, sequence (P32519 whole entry): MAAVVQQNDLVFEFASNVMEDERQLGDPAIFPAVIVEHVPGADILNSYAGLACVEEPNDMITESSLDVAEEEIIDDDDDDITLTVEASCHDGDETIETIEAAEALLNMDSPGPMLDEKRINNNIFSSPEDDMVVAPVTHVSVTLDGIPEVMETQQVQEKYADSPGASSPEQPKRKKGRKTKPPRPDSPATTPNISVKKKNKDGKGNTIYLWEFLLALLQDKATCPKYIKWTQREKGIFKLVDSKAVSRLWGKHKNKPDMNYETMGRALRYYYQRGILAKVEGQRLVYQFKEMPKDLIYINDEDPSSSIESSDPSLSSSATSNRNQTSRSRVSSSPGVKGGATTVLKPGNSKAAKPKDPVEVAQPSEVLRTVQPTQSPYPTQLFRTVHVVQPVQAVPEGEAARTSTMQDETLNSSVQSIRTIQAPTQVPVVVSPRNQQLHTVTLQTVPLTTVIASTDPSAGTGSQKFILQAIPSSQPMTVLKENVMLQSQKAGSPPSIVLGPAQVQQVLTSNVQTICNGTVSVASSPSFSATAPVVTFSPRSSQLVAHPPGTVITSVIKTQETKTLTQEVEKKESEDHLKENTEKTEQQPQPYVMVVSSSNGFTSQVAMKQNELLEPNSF
Procedure, shortened: as §1

EHF = molecular target: T5, EHF (Homo sapiens, UniProt Q9NZC4 1-300)
T5 sequence: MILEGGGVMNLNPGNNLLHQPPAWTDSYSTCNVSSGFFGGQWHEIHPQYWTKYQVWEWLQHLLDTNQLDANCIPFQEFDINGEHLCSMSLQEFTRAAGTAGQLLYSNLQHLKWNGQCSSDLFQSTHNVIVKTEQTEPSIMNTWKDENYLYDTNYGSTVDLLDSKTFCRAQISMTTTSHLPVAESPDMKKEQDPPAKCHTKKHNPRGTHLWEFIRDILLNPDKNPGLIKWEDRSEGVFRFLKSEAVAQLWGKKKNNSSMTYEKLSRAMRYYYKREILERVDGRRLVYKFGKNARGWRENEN
Procedure, shortened: as §1

SPI1 = SPI1 (Homo sapiens, UniProt P17947 1-270)
Procedure, shortened: as §1

SPIB = SPIB (Homo sapiens, UniProt Q01892 1-262)
SPIB, sequence (Q01892 whole entry): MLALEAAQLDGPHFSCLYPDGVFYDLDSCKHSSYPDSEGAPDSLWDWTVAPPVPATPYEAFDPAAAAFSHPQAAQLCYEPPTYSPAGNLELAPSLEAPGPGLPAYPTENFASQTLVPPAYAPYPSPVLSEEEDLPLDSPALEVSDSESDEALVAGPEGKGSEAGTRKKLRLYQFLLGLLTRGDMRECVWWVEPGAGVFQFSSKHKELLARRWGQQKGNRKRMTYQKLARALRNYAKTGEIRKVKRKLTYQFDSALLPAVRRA
Procedure, shortened: as §1

ELK3 = molecular target: T6, ELK3 (Homo sapiens, UniProt P41970 1-407)
T6 sequence: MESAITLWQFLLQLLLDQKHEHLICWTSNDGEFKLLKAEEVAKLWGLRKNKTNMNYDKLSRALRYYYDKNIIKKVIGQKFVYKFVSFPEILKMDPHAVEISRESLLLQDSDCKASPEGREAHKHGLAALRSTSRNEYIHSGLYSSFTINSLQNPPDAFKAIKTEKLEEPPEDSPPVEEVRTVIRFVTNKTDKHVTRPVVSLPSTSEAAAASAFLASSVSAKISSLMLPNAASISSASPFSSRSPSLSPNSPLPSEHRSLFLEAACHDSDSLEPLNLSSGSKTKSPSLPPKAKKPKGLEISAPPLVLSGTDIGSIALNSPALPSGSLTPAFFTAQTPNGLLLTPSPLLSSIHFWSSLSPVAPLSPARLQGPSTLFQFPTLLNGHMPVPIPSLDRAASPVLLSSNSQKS
Procedure, shortened: as §1

ACGTTT
binding signal (FLI1): 1.21 fold enrichment (6-mer frequency, TF over GST control) | binding signal (ELK1): 1.18 fold enrichment (6-mer frequency, TF over GST control) | binding signal (GABPA): 1.18 fold enrichment (6-mer frequency, TF over GST control) | binding signal (ERG): 1.27 fold enrichment (6-mer frequency, TF over GST control) | binding signal (ELF1): 1.17 fold enrichment (6-mer frequency, TF over GST control) | binding signal (EHF): 1.16 fold enrichment (6-mer frequency, TF over GST control) | binding signal (SPI1): 1.12 fold enrichment (6-mer frequency, TF over GST control) | binding signal (SPIB): 1.35 fold enrichment (6-mer frequency, TF over GST control) | binding signal (ELK3): 1.2 fold enrichment (6-mer frequency, TF over GST control)
